Experimental data: article PMC7862700, “An all-to-all approach to the identification of sequence-specific readers for epigenetic DNA modifications on cytosine”

Experiments:
Assay in all cases: DAPPL (digital affinity profiling via proximity ligation, sequencing); 10 mM Tris-HCl pH 7.5, 50 mM NaCl, 1 mM DTT, 4% glycerol, room temperature, 30 min; GST-TFs on glutathione beads, 16-mer random dsDNA library, 0.1% formaldehyde crosslink after washing; high values mean tight binding
[1] = molecular target: T1, FEV (Homo sapiens, UniProt Q99581 1-238); settings: protein: recombinant; tags: N-terminal GST; dsDNA, one strand shown
T1 sequence: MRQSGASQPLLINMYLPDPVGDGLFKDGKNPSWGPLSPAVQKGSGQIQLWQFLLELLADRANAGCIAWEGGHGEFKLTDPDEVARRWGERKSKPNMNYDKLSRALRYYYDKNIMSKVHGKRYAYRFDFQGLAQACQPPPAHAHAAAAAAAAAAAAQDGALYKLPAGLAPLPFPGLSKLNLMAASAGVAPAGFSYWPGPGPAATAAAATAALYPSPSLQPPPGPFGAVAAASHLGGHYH
Outline: (§1)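 After expression in yeast as GST fusions, human transcription factors were bound to glutathione beads, DNA-barcoded and mixed with a tag-only sample. The pools were incubated with 200 nmole of a 16-mer random double-stranded DNA library in Tris/NaCl/DTT/glycerol buffer (30 min, room temperature), washed and crosslinked with 0.1% formaldehyde. Proximity ligation with BsaI/T4 ligase ran for 1 h at 37 °C, before PCR amplification and sequencing on an Illumina NextSeq500. Binding signal is a hexamer's read frequency for a factor divided by its frequency for the tag-only sample.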

[2] = molecular target: ETV5 (Homo sapiens, UniProt P41161 1-510); settings: protein: recombinant; tags: N-terminal GST; dsDNA, one strand shown
Chain of ETV5 (P41161 whole entry): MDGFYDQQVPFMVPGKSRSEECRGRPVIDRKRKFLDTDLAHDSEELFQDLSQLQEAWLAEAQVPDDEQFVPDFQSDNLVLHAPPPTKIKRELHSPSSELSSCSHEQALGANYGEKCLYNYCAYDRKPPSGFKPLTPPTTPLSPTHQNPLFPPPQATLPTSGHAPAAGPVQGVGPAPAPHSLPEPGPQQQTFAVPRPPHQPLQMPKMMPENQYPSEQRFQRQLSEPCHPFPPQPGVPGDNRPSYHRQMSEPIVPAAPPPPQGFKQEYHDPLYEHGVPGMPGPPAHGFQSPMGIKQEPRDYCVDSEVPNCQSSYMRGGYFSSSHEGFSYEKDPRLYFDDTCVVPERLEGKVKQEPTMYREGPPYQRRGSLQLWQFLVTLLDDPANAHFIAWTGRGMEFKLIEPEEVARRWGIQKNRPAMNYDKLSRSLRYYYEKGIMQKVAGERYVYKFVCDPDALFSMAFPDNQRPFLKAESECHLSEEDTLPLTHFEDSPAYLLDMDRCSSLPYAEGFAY
Outline: as §1

[3] = molecular target: HSF1 (Homo sapiens, UniProt Q00613 1-529); settings: protein: recombinant; tags: N-terminal GST; chain copies: 3; dsDNA, one strand shown
Chain of HSF1 (Q00613 whole entry): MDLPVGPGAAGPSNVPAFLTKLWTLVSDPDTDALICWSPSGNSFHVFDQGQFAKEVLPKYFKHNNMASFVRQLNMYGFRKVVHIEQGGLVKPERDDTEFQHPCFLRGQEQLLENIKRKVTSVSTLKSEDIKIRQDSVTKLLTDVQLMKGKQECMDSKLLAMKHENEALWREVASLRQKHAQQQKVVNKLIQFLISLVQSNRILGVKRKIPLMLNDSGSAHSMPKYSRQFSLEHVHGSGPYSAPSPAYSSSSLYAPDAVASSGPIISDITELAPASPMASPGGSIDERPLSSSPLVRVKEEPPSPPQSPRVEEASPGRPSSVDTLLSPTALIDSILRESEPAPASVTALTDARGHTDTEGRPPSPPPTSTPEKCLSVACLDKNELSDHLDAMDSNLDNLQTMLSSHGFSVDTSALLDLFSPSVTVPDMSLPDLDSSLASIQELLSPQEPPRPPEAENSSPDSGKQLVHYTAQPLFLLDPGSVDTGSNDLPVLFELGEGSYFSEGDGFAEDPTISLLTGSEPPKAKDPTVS
Outline: as §1

[4] = molecular target: T2, SPIC (Homo sapiens, UniProt Q8N5J4 1-248); settings: protein: recombinant; tags: N-terminal GST; dsDNA, one strand shown
T2 sequence: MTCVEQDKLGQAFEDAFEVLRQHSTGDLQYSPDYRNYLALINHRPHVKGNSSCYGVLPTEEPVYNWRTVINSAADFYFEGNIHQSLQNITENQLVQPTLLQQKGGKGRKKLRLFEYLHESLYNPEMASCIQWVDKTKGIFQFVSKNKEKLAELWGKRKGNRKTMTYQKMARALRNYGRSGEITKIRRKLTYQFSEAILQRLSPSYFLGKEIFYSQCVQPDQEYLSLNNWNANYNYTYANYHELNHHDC
Outline: as §1

[5] = molecular target: ELF4 (Homo sapiens, UniProt Q99607 1-663); settings: protein: recombinant; tags: N-terminal GST; dsDNA, one strand shown
Chain of ELF4 (Q99607 whole entry): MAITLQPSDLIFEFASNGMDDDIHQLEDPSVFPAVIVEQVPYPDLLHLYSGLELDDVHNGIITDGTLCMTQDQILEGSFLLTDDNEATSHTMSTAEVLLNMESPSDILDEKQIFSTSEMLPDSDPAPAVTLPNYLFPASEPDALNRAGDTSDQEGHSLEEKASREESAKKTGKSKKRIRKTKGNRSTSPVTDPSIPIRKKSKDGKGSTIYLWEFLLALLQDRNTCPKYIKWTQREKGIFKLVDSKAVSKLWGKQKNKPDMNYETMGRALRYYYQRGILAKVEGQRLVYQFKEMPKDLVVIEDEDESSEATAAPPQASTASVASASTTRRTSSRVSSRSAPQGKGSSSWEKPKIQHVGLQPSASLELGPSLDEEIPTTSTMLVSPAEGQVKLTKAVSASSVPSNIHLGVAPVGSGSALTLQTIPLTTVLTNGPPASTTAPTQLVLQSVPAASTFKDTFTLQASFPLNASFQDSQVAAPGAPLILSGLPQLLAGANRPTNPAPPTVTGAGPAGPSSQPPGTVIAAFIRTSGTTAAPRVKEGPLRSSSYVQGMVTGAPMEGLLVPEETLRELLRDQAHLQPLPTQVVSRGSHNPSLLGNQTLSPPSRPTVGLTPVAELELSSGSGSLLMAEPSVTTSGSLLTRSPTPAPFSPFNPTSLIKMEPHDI
Outline: as §1

[6] = molecular target: T3, ELK4 (Homo sapiens, UniProt P28324-2 1-405); settings: protein: recombinant; tags: N-terminal GST; dsDNA, one strand shown
T3 sequence: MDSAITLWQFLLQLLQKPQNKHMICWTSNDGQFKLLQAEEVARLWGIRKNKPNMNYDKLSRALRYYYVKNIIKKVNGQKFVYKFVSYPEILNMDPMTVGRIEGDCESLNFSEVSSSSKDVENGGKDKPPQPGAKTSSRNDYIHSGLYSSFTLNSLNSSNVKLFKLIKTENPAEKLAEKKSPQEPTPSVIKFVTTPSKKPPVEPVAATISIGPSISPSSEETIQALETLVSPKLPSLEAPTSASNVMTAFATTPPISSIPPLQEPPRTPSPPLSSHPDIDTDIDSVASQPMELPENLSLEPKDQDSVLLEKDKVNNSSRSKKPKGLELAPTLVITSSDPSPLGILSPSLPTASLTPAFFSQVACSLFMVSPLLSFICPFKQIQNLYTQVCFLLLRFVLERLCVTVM
Outline: as §1

[7] = molecular target: T4, ETV2 (Homo sapiens, UniProt O00321 1-342); settings: protein: recombinant; tags: N-terminal GST; dsDNA, one strand shown
T4 sequence: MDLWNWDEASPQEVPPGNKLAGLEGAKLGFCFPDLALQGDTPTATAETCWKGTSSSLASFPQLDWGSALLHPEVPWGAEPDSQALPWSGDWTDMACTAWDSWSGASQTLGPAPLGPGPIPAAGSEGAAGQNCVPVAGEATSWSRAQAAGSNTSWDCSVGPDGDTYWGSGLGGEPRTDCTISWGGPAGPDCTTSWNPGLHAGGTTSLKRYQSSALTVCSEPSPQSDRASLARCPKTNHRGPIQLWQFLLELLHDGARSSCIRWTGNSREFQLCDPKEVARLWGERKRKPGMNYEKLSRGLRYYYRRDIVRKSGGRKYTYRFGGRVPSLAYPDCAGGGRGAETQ
Outline: as §1

[8] = molecular target: T5, ELF3 (Homo sapiens, UniProt P78545 1-371); settings: protein: recombinant; tags: N-terminal GST; dsDNA, one strand shown
T5 sequence: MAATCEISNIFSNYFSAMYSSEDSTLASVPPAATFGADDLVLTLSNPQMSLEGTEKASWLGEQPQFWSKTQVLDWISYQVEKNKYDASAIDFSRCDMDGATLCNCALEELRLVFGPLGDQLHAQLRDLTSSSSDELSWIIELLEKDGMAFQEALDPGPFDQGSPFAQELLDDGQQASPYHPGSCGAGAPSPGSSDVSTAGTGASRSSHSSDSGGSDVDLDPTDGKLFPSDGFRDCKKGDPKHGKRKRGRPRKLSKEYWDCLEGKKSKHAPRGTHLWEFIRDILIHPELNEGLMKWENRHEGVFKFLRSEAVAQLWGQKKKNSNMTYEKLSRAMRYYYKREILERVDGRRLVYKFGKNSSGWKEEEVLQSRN
Outline: as §1

[9] = molecular target: CRX (Homo sapiens, UniProt O43186 1-299); settings: protein: recombinant; tags: N-terminal GST; dsDNA, one strand shown
Chain of CRX (O43186 whole entry): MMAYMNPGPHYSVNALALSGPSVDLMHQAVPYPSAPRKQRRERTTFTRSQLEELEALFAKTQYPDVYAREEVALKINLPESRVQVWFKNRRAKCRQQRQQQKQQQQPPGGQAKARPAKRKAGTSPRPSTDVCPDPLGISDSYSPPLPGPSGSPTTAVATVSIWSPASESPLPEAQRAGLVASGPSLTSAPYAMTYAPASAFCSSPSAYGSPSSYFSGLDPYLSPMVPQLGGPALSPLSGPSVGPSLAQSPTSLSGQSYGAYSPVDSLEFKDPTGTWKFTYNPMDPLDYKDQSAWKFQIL
Outline: as §1

[10] = molecular target: ETV1 (Homo sapiens, UniProt P50549 1-477); settings: protein: recombinant; tags: N-terminal GST; dsDNA, one strand shown
Chain of ETV1 (P50549 whole entry): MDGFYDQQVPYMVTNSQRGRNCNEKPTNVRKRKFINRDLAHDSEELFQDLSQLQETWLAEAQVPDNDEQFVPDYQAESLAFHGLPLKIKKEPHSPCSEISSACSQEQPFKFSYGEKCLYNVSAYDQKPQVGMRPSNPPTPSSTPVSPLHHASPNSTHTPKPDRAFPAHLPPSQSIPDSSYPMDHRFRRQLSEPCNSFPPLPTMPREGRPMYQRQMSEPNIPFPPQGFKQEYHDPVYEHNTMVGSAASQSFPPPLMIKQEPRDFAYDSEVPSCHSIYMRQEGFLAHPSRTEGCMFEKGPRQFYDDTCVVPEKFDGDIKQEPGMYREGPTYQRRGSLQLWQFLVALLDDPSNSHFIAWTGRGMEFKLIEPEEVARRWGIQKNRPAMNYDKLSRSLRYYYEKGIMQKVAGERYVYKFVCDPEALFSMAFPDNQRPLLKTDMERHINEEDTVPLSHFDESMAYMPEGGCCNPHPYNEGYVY
Outline: as §1

[11] = molecular target: T6, ERF (Homo sapiens, UniProt P50548 1-548); settings: protein: recombinant; tags: N-terminal GST; dsDNA, one strand shown
T6 sequence: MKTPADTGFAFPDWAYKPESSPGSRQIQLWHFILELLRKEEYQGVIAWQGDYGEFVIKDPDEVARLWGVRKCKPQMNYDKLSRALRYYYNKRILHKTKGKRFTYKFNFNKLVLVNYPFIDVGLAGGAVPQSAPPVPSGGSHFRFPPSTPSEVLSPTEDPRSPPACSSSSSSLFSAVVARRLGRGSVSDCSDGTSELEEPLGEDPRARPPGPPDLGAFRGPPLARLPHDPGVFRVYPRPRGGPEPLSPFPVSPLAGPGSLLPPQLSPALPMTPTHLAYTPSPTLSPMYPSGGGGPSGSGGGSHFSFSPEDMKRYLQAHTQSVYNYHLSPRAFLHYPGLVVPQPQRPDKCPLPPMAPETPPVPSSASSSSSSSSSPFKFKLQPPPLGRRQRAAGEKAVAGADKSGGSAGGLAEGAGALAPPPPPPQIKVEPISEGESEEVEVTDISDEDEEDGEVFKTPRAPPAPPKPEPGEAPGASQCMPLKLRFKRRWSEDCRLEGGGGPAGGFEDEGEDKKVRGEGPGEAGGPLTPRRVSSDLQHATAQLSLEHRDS
Outline: as §1

[12] = molecular target: T7, ETV3L (Homo sapiens, UniProt Q6ZN32 1-361); settings: protein: recombinant; tags: N-terminal GST; dsDNA, one strand shown
T7 sequence: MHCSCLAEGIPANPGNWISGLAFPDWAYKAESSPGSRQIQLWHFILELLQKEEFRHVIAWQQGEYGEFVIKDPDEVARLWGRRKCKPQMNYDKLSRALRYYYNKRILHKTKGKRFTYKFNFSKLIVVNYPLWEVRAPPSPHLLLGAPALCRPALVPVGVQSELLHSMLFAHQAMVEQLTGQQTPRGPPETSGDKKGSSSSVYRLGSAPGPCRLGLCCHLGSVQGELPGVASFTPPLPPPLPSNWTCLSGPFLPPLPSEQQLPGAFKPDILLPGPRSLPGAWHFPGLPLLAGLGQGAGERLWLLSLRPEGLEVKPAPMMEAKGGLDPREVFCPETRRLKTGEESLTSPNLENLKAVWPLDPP
Outline: as §1

[13] = molecular target: T8, ETS2 (Homo sapiens, UniProt P15036 1-469); settings: protein: recombinant; tags: N-terminal GST; dsDNA, one strand shown
T8 sequence: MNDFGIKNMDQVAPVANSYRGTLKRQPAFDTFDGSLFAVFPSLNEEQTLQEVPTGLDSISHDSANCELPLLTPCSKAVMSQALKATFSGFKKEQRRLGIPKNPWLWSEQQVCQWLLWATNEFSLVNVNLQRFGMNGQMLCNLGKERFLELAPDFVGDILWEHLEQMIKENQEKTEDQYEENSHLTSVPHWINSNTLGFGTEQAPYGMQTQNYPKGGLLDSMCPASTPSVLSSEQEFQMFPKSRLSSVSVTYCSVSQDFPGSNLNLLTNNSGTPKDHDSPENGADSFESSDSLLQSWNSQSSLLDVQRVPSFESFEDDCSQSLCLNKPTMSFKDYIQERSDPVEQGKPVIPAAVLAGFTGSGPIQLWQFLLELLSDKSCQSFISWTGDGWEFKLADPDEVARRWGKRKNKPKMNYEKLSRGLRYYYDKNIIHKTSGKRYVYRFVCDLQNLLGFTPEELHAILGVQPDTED
Outline: as §1

[14] = molecular target: T9, SPDEF (Homo sapiens, UniProt O95238 1-335); settings: protein: recombinant; tags: N-terminal GST; dsDNA, one strand shown
T9 sequence: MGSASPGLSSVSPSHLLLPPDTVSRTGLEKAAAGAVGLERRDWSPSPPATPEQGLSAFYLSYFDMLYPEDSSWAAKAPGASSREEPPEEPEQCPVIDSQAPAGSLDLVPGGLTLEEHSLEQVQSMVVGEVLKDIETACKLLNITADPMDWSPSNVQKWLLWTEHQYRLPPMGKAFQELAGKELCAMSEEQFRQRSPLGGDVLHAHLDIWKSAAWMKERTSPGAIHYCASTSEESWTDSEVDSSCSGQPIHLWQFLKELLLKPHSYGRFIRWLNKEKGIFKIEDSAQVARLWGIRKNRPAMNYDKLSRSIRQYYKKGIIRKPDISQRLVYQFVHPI
Outline: as §1

[15] = molecular target: T10, ETV7 (Homo sapiens, UniProt Q9Y603 1-341); settings: protein: recombinant; tags: N-terminal GST; dsDNA, one strand shown
T10 sequence: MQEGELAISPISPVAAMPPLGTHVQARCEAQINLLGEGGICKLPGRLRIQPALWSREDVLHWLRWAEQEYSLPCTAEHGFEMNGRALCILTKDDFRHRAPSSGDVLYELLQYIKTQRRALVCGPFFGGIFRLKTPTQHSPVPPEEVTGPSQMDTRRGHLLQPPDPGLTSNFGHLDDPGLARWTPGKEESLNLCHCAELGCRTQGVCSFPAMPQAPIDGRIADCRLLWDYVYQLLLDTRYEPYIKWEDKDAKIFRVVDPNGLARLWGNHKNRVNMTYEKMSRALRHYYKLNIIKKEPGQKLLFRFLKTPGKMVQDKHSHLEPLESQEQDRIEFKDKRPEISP
Outline: as §1

[16] = molecular target: T11, ELF5 (Homo sapiens, UniProt Q9UKW6-2 1-255); settings: protein: recombinant; tags: N-terminal GST; dsDNA, one strand shown
T11 sequence: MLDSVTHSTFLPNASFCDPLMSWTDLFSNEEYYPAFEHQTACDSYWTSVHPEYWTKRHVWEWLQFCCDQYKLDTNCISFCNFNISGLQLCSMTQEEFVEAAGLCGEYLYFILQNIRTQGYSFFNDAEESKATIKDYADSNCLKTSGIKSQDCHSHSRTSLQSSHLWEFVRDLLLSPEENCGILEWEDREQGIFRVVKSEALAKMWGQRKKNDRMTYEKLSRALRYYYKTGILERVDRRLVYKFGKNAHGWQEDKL
Outline: as §1

[17] = molecular target: T12, ETV3 (Homo sapiens, UniProt P41162-2 1-143); settings: protein: recombinant; tags: N-terminal GST; dsDNA, one strand shown
T12 sequence: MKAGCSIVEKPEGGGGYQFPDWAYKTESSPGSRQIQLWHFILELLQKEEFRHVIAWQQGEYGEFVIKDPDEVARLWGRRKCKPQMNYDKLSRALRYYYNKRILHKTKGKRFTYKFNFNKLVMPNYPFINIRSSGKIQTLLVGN
Outline: as §1

[18] = molecular target: ETV6 (Homo sapiens, UniProt P41212 1-452); settings: protein: recombinant; tags: N-terminal GST; dsDNA, one strand shown
Chain of ETV6 (P41212 whole entry): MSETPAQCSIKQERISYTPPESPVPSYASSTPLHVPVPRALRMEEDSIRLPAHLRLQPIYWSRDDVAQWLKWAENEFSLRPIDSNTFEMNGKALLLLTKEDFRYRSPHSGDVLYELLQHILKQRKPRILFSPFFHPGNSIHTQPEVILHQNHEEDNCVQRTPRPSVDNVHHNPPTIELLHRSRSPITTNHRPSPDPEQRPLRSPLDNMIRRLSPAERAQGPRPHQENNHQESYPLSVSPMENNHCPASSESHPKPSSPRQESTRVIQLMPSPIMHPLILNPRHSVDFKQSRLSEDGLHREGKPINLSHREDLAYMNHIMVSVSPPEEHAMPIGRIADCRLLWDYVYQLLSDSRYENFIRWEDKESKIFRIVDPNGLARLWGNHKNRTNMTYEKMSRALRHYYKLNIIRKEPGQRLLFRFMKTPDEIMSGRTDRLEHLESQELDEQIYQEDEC
Outline: as §1

## ATATAC
[1]
  binding signal: 1.11 fold enrichment (6-mer frequency, TF over GST control)
[2]
  binding signal: 1.16 fold enrichment (6-mer frequency, TF over GST control)
[3]
  binding signal: 1.12 fold enrichment (6-mer frequency, TF over GST control)
[4]
  binding signal: 1.17 fold enrichment (6-mer frequency, TF over GST control)
[5]
  binding signal: 1.13 fold enrichment (6-mer frequency, TF over GST control)
[6]
  binding signal: 1.2 fold enrichment (6-mer frequency, TF over GST control)
[7]
  binding signal: 1.12 fold enrichment (6-mer frequency, TF over GST control)
[8]
  binding signal: 1.22 fold enrichment (6-mer frequency, TF over GST control)
[9]
  binding signal: 1.08 fold enrichment (6-mer frequency, TF over GST control)
[10]
  binding signal: 1.21 fold enrichment (6-mer frequency, TF over GST control)
[11]
  binding signal: 1.19 fold enrichment (6-mer frequency, TF over GST control)
[12]
  binding signal: 1.17 fold enrichment (6-mer frequency, TF over GST control)
[13]
  binding signal: 1.26 fold enrichment (6-mer frequency, TF over GST control)
[14]
  binding signal: 1.29 fold enrichment (6-mer frequency, TF over GST control)
[15]
  binding signal: 1.24 fold enrichment (6-mer frequency, TF over GST control)
[16]
  binding signal: 1.12 fold enrichment (6-mer frequency, TF over GST control)
[17]
  binding signal: 1.17 fold enrichment (6-mer frequency, TF over GST control)
[18]
  binding signal: 1.19 fold enrichment (6-mer frequency, TF over GST control)
